# In PubChem BioAssay:
# Active and inactive are the calls of the source.
# Tests used:
# [1] = binders of probe aFSTL3 on microarray, primary screen, stem cell growth factor project, biochemical, small-molecule microarray, fluorescence 635/667 (AID 1064); conditions: higher = more signal;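 further: measures binding of the biotinylated anti-FSTL3 antibody to printed compounds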
# [2] = binders from COS7 lysate, DM2A8 probe, primary screen, torsin A project, cell lysate, small-molecule microarray, fluorescence 635/667 (AID 1065); conditions: higher = more signal, COS7 lysate expressing mutant human TOR1A
# [3] = binders of probe aFGF2 on microarray, primary screen, stem cell growth factor project, biochemical, small-molecule microarray, fluorescence 635/667 (AID 1067); conditions: higher = more signal;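 further: measures binding of biotinylated aFGF2 protein to printed compounds on slides; z-score merges feature fluorescence and signal-to-noise across triplicate slides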
# [4] = binders of probe aFGF10 on microarray, primary screen, stem cell growth factor project, biochemical, small-molecule microarray, fluorescence 635/667 (AID 1071); conditions: higher = more signal;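 further: score merges 667 nm spot intensity and signal to noise from triplicate slides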
# [5] = target: Neurogenic locus notch homolog protein 2 (Homo sapiens) (UniProt Q04721); assay: Notch2 binders on small-molecule microarrays, primary screen, biochemical, small-molecule microarray, 635 nm fluorescence, stem cell growth factors (AID 1073); conditions: Notch2 binding, higher = more signal
# [6] = target: Pro-neuregulin-1, membrane-bound isoform (Homo sapiens) (UniProt Q02297); assay: NRG1 binders on small-molecule microarrays, primary screen, psychiatric disease protein project, biochemical, small-molecule microarray, fluorescence 635/667 (AID 1075); conditions: NRG1 binding, 635 nm fluorescence, higher = more signal;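 further: score combines 667 nm spot fluorescence with signal to noise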
# [7] = tested on: Neuregulin-1 EGF-like domain; assay: binders of neuregulin-1 EGF-like domain, primary screen, biochemical, small-molecule microarray, 635 nm fluorescence (AID 1081); conditions: small-molecule microarray binding, higher = more signal;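 further: binding of the protein to compounds printed on small-molecule microarray slides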
# [8] = FRG1 promoter luciferase signal modulators, primary screen, FRG1 inhibition for FSHD, cell-based, C2C12 myotubes, firefly/Renilla luciferase, luminescence (AID 1084); conditions: higher = more signal, called active from +8 up or from −8 down
# [9] = binders of probe aFST on microarray, primary screen, stem cell growth factor project, biochemical, small-molecule microarray, fluorescence 635/667 (AID 1086); conditions: higher = more signal;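 further: score merges 667 nm fluorescence with signal-to-noise of each printed compound spot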
# [10] = binders of probe aHhip on microarray, primary screen, stem cell growth factor project, biochemical, small-molecule microarray, fluorescence 635/667 (AID 1087); conditions: higher = more signal;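 further: score merges spot fluorescence at 667nm with spot signal to noise ratio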
# Sequence of Neurogenic locus notch homolog protein 2 (Homo sapiens) (Q04721 whole entry, looked up, canonical isoform): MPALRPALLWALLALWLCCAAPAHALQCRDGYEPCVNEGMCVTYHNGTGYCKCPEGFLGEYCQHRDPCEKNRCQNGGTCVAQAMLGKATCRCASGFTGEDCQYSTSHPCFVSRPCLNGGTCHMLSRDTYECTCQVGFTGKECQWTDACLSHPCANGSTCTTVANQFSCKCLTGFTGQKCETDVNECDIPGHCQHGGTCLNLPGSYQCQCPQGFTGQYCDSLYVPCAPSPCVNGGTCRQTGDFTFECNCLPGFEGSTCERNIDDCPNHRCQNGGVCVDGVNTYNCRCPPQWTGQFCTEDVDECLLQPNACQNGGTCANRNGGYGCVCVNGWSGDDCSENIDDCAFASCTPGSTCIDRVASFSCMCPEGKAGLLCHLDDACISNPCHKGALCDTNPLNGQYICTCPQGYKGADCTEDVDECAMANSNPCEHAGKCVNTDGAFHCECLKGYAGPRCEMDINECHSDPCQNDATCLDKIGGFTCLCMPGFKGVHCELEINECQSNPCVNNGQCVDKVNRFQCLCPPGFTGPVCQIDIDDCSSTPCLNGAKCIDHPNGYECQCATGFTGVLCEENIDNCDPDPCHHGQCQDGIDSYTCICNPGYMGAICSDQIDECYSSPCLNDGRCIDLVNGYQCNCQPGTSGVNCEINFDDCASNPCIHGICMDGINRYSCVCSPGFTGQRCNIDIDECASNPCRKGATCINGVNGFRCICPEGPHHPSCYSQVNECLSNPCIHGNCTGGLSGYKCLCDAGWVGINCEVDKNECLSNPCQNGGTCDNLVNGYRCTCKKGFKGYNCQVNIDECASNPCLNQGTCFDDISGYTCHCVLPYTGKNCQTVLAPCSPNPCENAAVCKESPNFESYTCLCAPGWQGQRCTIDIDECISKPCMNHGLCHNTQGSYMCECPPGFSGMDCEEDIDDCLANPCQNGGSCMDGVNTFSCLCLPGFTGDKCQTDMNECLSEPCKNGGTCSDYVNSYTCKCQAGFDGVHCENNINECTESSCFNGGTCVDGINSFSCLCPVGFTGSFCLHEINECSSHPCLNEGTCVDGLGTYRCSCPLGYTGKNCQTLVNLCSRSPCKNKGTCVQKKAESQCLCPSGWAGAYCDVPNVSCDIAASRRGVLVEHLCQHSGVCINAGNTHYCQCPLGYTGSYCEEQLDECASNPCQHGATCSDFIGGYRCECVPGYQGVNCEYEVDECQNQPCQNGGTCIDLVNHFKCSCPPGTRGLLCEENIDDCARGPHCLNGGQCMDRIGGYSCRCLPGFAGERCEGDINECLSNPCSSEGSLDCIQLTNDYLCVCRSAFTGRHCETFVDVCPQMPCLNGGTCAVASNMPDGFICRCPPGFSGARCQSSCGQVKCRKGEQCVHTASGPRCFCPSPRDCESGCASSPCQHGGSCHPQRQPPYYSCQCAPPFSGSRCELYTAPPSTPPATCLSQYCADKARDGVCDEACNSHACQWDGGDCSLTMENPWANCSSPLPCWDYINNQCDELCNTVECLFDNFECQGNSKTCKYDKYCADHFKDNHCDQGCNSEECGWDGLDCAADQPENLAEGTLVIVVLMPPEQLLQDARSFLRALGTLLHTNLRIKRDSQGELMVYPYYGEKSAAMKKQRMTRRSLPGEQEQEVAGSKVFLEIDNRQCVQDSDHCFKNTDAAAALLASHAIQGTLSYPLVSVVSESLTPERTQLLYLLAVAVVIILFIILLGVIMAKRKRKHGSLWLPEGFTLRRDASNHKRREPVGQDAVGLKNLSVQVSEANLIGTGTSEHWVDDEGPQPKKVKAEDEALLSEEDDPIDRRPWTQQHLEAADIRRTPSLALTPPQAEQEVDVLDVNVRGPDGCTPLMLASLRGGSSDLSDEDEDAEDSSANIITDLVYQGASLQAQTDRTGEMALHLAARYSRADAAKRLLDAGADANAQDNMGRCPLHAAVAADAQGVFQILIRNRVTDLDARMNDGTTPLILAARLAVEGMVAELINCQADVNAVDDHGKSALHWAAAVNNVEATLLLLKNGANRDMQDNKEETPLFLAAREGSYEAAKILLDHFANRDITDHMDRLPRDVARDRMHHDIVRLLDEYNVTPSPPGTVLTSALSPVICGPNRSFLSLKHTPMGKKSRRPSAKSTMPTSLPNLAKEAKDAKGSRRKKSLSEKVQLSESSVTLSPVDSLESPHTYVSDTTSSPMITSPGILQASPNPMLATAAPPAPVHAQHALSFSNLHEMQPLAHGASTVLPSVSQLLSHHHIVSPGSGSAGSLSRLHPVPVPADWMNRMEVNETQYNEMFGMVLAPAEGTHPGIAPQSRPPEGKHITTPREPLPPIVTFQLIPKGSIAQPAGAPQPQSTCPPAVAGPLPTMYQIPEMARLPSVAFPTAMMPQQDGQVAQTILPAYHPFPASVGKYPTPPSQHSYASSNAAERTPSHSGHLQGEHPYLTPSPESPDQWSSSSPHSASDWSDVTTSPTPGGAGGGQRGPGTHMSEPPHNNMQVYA
# Sequence of Pro-neuregulin-1, membrane-bound isoform (Homo sapiens) (Q02297 whole entry, looked up, the tested form may be a part, canonical isoform): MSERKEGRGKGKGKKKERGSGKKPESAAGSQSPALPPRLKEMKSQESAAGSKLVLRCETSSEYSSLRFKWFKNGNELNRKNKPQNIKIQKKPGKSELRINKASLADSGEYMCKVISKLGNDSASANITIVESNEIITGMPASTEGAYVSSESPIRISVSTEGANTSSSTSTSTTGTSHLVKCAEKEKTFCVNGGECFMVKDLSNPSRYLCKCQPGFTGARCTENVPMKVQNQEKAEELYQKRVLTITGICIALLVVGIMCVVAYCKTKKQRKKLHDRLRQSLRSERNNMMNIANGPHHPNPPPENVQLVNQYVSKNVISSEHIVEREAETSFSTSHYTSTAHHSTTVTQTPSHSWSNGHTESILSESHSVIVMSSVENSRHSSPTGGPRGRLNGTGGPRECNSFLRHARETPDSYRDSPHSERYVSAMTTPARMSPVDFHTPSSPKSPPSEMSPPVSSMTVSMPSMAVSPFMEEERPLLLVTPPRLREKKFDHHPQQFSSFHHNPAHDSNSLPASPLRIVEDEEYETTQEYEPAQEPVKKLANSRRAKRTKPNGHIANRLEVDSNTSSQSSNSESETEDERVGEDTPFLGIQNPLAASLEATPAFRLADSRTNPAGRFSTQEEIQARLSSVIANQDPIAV
SMILES,composite z-score [1],composite z-score [2],composite z-score [3],composite z-score [4],composite z-score [5],composite z-score [6],composite z-score [7],z-score [8],composite z-score [9],composite z-score [10]
COC(=O)C(CC#Cc1ccc2c(c1)[C@]1(C(=O)N2)[C@H](C(=O)N2CCCCCCC2)[C@H]2C(=O)O[C@H](c3ccccc3)[C@H](c3ccccc3)N2[C@@H]1c1ccc(OCCO)cc1)C(=O)OC,3.58,2.87,0.941,1.37,1.75,2.94,1.33,1.91 (inactive),3.35,2.77
COCCOC(=O)N1C(=O)[C@@]2(c3cc(C#CCNC(N)=O)ccc31)[C@H](c1ccccc1OCCO)N1[C@H](c3ccccc3)[C@H](c3ccccc3)OC(=O)[C@H]1[C@@H]2C(=O)N1CCCCCCC1,1.63,0.646,0.0495,0.57,0.725,0.665,1.1,0.515 (inactive),1.29,1
C#CCN(C(=O)OC(C)(C)C)[C@H](CO)c1ccccc1,-0.402,0.289,-0.113,0.0182,-0.148,-0.329,0.77,-0.0216 (inactive),0.115,-0.111
CC(C)(C)OC(=O)CC[C@]1(C(=O)N2CCOCC2)COC(c2ccc(OCCCO)cc2)=N1,-0.77,0.667,0.0476,0.0767,0.498,1.6,1.32,-0.462 (inactive),0.163,-0.0275
COC(=O)[C@@]1(Cc2ccc(F)cc2)[C@H]2c3cc(C(=O)N4CCCC4)n(CCc4c[nH]c5cc(F)ccc45)c3C[C@H]2CN1C(=O)c1ccccc1,0.198,0.197,0.289,0.634,1.68,2.01,1.35,0.53 (inactive),1.69,0.281
C=CCNC(=O)[C@H]1[C@@H]2C(=O)O[C@@H](c3ccccc3)[C@@H](c3ccccc3)N2[C@@H](c2ccc(OCCO)cc2)[C@]12C(=O)Nc1ccc(C#Cc3ccc(OC)cc3)cc12,-0.179,0.897,0.0566,0.705,1.46,1.52,1.22,0.744 (inactive),0.624,0.289
COC(=O)[C@@]1(Cc2ccc(F)cc2)[C@H]2c3cc(C(=O)N4CCCC4)n(Cc4ccc(OC(F)(F)F)cc4)c3C[C@H]2CN1C(=O)c1ccccc1,0.262,-0.292,0.0336,0.334,1.08,0.621,0.71,1.45 (inactive),0.401,-0.0074
CO[C@H]1O[C@H](CO)[C@@H](OC(=O)Nc2cccc(F)c2)[C@H](OC(=O)Nc2ccc3c(c2)OCO3)[C@@H]1OC(=O)Nc1ccc2c(c1)OCO2,-0.0407,0.786,0.112,0.959,1.46,1.25,1.27,4 (inactive),0.986,0.21
O=C1c2ccccc2[C@@]2(Cc3ccccc3N(CC(F)(F)F)C2=O)[C@H](c2ccc(CO)cc2)N1Cc1ccccc1,0.386,0.0025,-0.124,0.316,-0.661,0.0876,-0.533,0.605 (inactive),-0.0539,-0.129
[N-]=[N+]=NCc1ccccc1C[C@@]1(C(N)=O)N=C(c2ccc(OCCCO)cc2)O[C@@H]1c1ccccc1N=[N+]=[N-],-0.459,-0.0227,0.0131,1.15,1.43,1.38,1.07,-0.739 (inactive),0.926,0.0722
O=C1O[C@H](c2ccccc2)[C@H](c2ccccc2)N2[C@H]1[C@@H](C(=O)N1CCCCCCC1)[C@]1(C(=O)Nc3ccc(C#CCCO)cc31)[C@H]2c1ccc(O)cc1,3.79,2.62,0.978,1.4,1.79,2.79,1.42,-1.1 (inactive),3.34,1.7
CCCC=C(CCC)[C@@H](NC(=O)c1ccc(C(=O)OC)cc1)c1ccc(C(=O)OC)cc1,0.0362,-0.312,0.355,-0.327,0.423,0.203,-0.166,1.24 (inactive),0.484,2.54
CC(C)(C)OC(=O)CC[C@@]1(C(=O)N2CCOCC2)N=C(c2ccc(OCCCO)cc2)O[C@@H]1c1ccccc1CN=[N+]=[N-],0.12,0.161,0.254,0.674,1.1,1.88,1.31,3.86 (inactive),0.694,0.186
O=C1C2C=CC(C(O)C(c3ccccc3)c3ccccc3)N(Nc3ccccc3F)C2C(=O)N1c1ccccc1 (stereo not given),-0.117,0.975,0.11,1.03,1.63,1.76,1.32,-0.243 (inactive),1.5,-0.121
O=C1NC(=O)C2C1C=CC(C(O)C1CCCCC1)N2Nc1ccccn1 (stereo not given),-0.236,0.0046,-0.0524,0.235,0.629,1.37,1.32,1.64 (inactive),0.265,-0.374
C=C(C(=O)CC[C@@H](OC(=O)c1ccccc1-c1ccccc1C(=O)O)c1ccc(OCCO)cc1)C(C)C,-0.49,0.235,0.0129,1.11,0.52,0.551,0.512,2.12 (inactive),0.136,0.245
